# Measurements: PubChem BioAssay AID651946 (Broad Institute, 2012)
# Measured potencies and affinities stand elsewhere. Calls of active or inactive are those of the source.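 Rule for the calls: active = toxic compound whose fitted half-effect dose of signal loss is at most twice its top tested dose; inconclusive = flat fit losing 30 to 70% signal, or poor fit; inactive = the rest.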
# Experiment: cytotoxicity in HeLa cells, dose response, cytotoxicity control, cell-based, plate reader, dry powder (AID 651946)
# Conditions: HeLa viability, ATP luminescence (CellTiter-Glo), 48 h; series mostly up to 26 µM
row,SMILES,outcome
1,c1ccc(CSc2nnc(-c3ccccc3)o2)cc1,inactive
2,Clc1ccc(-c2nnc(SCc3ccccc3)o2)cc1,inactive
3,COc1ccc(CSc2nnc(-c3ccccc3)o2)cc1,inactive
